# Laboratory results taken from PubChem BioAssay (NCATS).
# Inconclusive results are not listed. Calls of active or inactive are those of the source. The call rests on the fitted dose curve; in most records, active means well fitted inhibition curve with a large enough effect; inconclusive means small, poorly fitted or top-dose-only effect; inactive means flat fitted curve, though single readings scatter.
# Target: Calcium and integrin-binding protein 1 (Homo sapiens) (UniProt Q99828)
# Assay: Primary qHTS for Identification of Calcium Integrin Binding Protein 1 (CIB1) Competitor (AID 1508620);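 further: GST tagged CIB1 binding a fluorescein labelled alphaIIb integrin peptide tracer; top concentration of the series differs between compounds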
# Details: CIB1-GST / FITC-alphaIIb peptide fluorescence polarization; series mostly up to 114 µM; activity change, negative = inhibition: at the top concentration
# Method in brief: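 Fluorescence polarization competition: CIB1-GST (1 uM final) preincubated with compound 15 min at room temperature, then FITC-labeled alphaIIb peptide (100 nM final) added for another 15 min. Polarization read at Ex 480/Em 540.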
# On the % scale 0 is the no-effect control and ±100 the full control effect.
# Sequence of Calcium and integrin-binding protein 1 (Homo sapiens) (Q99828 whole entry, looked up): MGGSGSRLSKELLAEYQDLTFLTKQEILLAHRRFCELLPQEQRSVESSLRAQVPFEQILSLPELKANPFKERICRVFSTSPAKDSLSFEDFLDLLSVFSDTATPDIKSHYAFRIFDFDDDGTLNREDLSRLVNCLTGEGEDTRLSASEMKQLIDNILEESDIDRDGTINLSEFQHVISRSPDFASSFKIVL
SMILES,"activity change, negative = inhibition",Potency
c1ccc(OCc2nnc3ccc(-c4ccccc4)nn23)cc1,-1.4% (inactive),
O=C1CCCC2=C1C(c1[nH]ncc1Br)N=C(Nc1nc3ccccc3o1)N2 (stereo not given),-18.5% (inactive),
COc1ccc(C2Nc3ccc(Cl)cc3C(=O)N2Cc2ccccc2)cc1COc1ccc(NC(C)=O)cc1 (stereo not given),9.1% (inactive),
Cc1nnc(-c2cnn(C)c2N)n1CCCn1cccc1,1.25% (inactive),
COc1cc(O)c(C(CC(=O)N2CCCC2)c2ccc3c(c2)OCO3)c(OC)c1 (stereo not given),1.24% [at 228 µM] (inactive),
c1nc(N2CCCCC2)c2cc(-c3ccc4c(c3)OCO4)ccc2n1,-5.51% (inactive),
COc1cc(OC)cc(-c2nnc3n2N=C(c2cc(OC)ccc2OC)CS3)c1,1.56% (inactive),
O=C(/C=C/c1ccc(Cl)cc1)Nc1cccc([S+](=O)([O-])Nc2ccccc2F)c1,,inactive
COc1ccc(-c2nc3ccccc3n2Cc2ccccc2)cc1COc1ccc(NC(C)=O)cc1,2.17% (inactive),
COc1cc(-c2csc(N3CCC(C(N)=O)CC3)n2)cc(OC)c1OC,-1.04% (inactive),
NCCC(=O)Nc1cccc(-c2nn3c(=O)cc(N4CCNCC4)nc3s2)c1,5.57% (inactive),
CC(=O)Nc1sc2c(c1-c1ccc(N[S+](C)(=O)[O-])cc1)CCNC2,0.511% (inactive),
C#CCOc1cccc(-c2nnc3n2N=C(c2ccc(OC)c(OCC(C)=O)c2)CS3)c1,6.05% (inactive),
COc1cccc(C2c3c(ncn(CCN4CCOCC4)c3=N)Oc3ccc4ccccc4c32)c1 (stereo not given),-0.37% (inactive),
Oc1cc(Nc2ccc(N3CCCCC3)cc2)cc2cccnc12,-11.9% (inactive),
Brc1ccc(-c2csc(N3CCNCC3)n2)cc1,2.3% (inactive),
CC(C)Nc1nc(C#N)nc(Nc2ccccc2)n1,-1.99% (inactive),
CCOc1ccc(CCNC(=O)c2cc3sccc3n2CCN2CCN(C)CC2)cc1OCC,-0.993% (inactive),
Cc1cc(N2C(=O)c3ccccc3C2=O)no1,-7.01% (inactive),
O=C(Nc1cc(F)cc(F)c1)Nc1nnc(-c2ccncc2)s1,8.45% (inactive),

SMILES,"activity change, negative = inhibition",Potency
Cc1ccc(OCCn2c(CCNC(=O)COc3ccccc3Br)nc3ccccc32)cc1,43.2% (inactive),
O=C(NCCCc1ccccc1)C1CCN(c2nc(-c3ccc(Br)cc3)cs2)CC1,4.01% (inactive),
Cc1cc(NS(=O)(=O)c2ccc(NC(=O)Cc3ccc(Cl)cc3Cl)cc2)no1,-17% (inactive),
NC(=O)c1ccccc1C[C@H](C(=O)O)N1C(=O)c2ccc(C(=O)O)cc2C1=O,0.11% (inactive),
CCOC(=O)C1CCN(C(=O)C2(NC(=O)Nc3ccc(F)cc3F)CCCCC2)CC1,3.07% (inactive),
Cc1cccc(CNc2ccnc(-c3ccc(C(F)(F)F)cc3)n2)c1,2.56% (inactive),
CN(C(=O)Nc1ccc2ccccc2c1)c1nnc(-c2ccncc2)s1,3.63% (inactive),
O=[S+]([O-])(c1ccc(N2CCOCC2)nc1)N1CCN([S+](=O)([O-])c2c(F)cccc2F)CC1,-3.05% (inactive),
Cc1ccc(OCCn2c(CCNCC3CCCCC3)nc3ccccc32)cc1,-15.8% (inactive),
Cc1nnc(-c2cnn(C)c2N)n1CCCc1ccccn1,-1.35% (inactive),
FC(F)(F)c1ccccc1-c1nc(NCc2ccc(-c3ccc4ccccc4c3)cc2)c2ccccc2n1,-2.66% (inactive),
Cc1ccccc1S(=O)(=O)N1CCc2cc(-c3nc(NC(=O)Cc4ccc5c(c4)OCO5)sc3C)ccc21,6.34% (inactive),
COc1ccc(-c2cnc(N3CCC(C(N)=O)CC3)s2)cc1OC,-2.06% (inactive),
O=C1CCCC2=C1C(c1ccccc1)N=C(Nc1nc3ccccc3o1)N2 (stereo not given),-20% (inactive),
COc1ccc(CN(Cc2ccccc2)C(=O)c2ccccc2)cc1COc1ccc(NC(C)=O)cc1,0.803% (inactive),
COc1cc(O)c(C(CC(=O)N2CCC(c3ccccc3)CC2)c2ccc(OC)c(OC)c2)c(OC)c1 (stereo not given),-2.08% [at 228 µM] (inactive),
Cc1ccc(N[S+](=O)([O-])c2cc3c(cc2NC2CC2)NC(=O)CC3)cc1C,-7.22% (inactive),
COC(=O)c1cc2c(s1)c1cnn(Cc3ccccc3F)c(=O)c1n2C,4.03% [at 57.7 µM] (inactive),
O=[S+]([O-])(Nc1ccc(N2CCNCC2)cc1)c1ccc(NCc2cccc(Cl)c2O)cc1,-17.2% (inactive),
Cc1ccnc(NC(=S)N2CCN(c3ncc(C(F)(F)F)cc3Cl)CC2)c1,-8.46% (inactive),
